Experimental data reported in PubChem BioAssay (Tox21).
Inconclusive results are not listed. Active and inactive are the calls of the source. Unless noted, calls come from the whole dose curve; as a rule, active = well fitted curve in the direction sought with a large enough effect in the repeat runs; inconclusive = weak or mixed curves; inactive = no such curve, though single readings can be large; an effect the other way counts as inactive or inconclusive.

Assays:
[1] = molecular target: Estrogen receptor beta (Homo sapiens) (UniProt Q92731); experiment: qHTS assay to identify small molecule antagonists of the estrogen receptor beta (ER-beta) signaling pathway (AID 1259378; active = well fitted inhibition curve with a large enough effect in the signal ratio in the repeat runs, not every such curve was filed as active; the % refers to the signal ratio; note: potency is the fitted concentration of half-maximal effect)
Estrogen receptor beta (Homo sapiens), sequence (Q92731 whole entry, looked up): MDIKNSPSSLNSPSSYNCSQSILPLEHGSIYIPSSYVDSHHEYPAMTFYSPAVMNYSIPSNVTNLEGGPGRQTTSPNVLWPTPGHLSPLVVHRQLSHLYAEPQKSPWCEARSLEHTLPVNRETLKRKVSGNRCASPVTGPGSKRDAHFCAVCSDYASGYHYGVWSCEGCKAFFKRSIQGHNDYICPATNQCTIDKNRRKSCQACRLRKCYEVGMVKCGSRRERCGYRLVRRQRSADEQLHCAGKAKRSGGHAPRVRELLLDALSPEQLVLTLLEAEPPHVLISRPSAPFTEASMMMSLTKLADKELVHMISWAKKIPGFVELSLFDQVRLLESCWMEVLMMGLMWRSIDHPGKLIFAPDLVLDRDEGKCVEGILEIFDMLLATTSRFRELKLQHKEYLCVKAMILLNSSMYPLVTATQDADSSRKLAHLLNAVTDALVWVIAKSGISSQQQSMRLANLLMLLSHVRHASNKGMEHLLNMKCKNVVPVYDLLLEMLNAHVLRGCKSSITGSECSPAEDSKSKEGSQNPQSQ
Summary of the method: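 ER-beta-UAS-bla HEK293T (GripTite) cells in 2% charcoal-stripped FBS medium were preincubated 6 hr at 37C, dosed with compound, then stimulated with 1 nM E2 (final) for 16 hr; beta-lactamase reporter read by B/G FRET fluorescence after 2 hr substrate loading.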

[2] = qHTS assay to identify small molecule agonists of the androgen receptor (AR) signaling pathway in the presence of an antagonist - cell viability counter screen (AID 1259379); note: nearly all actives have a fitted effect of over 25% in size; note: potency is the fitted concentration of half-maximal effect;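 for activity change, negative = cytotoxicity: MDA-kb2 human breast cancer cells carrying an MMTV luciferase reporter; series mostly up to about 92 µM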
Summary of the method: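 Fluorescence from CellTiter-Fluor, added after 15 hr and read 1 hr later, gave cell viability. Cells were MDA-kb2 exposed to compounds (15 concentrations) in the presence of 3.0uM nilutamide at 37C, 0% CO2.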

[3] = qHTS assay to identify small molecule agonists of the estrogen receptor beta (ER-beta) signaling pathway - cell viability counter screen (AID 1259380); note: nearly all actives have a fitted effect of over 30% in size; note: potency is the fitted concentration of half-maximal effect
Summary of the method: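 Same-well viability counter screen. Cells: ER-beta-UAS-bla HEK293T, plated 6 hr before compound, in 2% charcoal-stripped FBS. Compound exposure 16 hr, 37C; viability by CellTiter-Glo luminescence after 30 min at room temperature.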

[4] = molecular target: Androgen receptor (Homo sapiens) (UniProt P10275); experiment: qHTS assay to identify small molecule agonists of the androgen receptor (AR) signaling pathway in the presence of an antagonist (AID 1259381; calls by dose curve; note: nearly all actives have a fitted effect of over 15% in size)
Androgen receptor (Homo sapiens), sequence (P10275 whole entry, looked up): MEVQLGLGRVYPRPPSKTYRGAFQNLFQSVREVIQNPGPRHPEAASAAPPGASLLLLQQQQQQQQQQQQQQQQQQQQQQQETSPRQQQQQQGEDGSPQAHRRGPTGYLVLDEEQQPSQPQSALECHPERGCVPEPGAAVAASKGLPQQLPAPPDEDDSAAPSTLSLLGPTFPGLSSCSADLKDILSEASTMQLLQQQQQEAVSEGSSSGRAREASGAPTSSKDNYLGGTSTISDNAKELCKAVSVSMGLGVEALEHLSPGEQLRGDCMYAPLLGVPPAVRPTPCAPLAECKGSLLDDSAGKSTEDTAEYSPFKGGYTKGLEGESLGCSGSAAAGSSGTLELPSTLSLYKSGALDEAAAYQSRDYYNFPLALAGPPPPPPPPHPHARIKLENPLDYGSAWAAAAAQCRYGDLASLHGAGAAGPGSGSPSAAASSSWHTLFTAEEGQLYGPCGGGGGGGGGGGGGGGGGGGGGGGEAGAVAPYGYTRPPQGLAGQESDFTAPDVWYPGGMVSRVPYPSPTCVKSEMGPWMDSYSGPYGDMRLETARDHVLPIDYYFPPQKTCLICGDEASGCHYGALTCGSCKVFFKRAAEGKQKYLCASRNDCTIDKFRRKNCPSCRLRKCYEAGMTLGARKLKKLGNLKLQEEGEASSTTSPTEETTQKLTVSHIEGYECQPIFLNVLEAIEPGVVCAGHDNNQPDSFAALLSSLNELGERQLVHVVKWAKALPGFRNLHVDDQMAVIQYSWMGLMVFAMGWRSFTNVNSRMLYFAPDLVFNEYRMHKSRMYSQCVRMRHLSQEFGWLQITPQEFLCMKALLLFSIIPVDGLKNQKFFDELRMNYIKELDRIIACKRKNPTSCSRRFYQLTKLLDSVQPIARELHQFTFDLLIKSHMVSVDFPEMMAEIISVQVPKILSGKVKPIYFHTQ
Summary of the method: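 Cells are MDA-kb2 (human breast carcinoma, MMTV-luc, AR/GR responsive). Nilutamide is present at 3.0uM final throughout; compounds are added at 15 concentrations and incubated 16hr at 37C before ONE-Glo luminescence detection.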

[5] = qHTS assay to identify small molecule antagonists of the estrogen receptor beta (ER-beta) signaling pathway - cell viability counter screen (AID 1259382); note: nearly all actives have a fitted effect of over 55% in size; note: potency is the fitted concentration of half-maximal effect; for activity change, negative = cytotoxicity: series mostly up to about 92 µM
Summary of the method: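 Following a 6 hr plating period, HEK293T cells carrying a UAS-driven beta-lactamase reporter under ER-beta control received compounds and 1nM E2 (final). After 16 hr at 37C and 2 hr substrate loading, CellTiter-Glo luminescence indicated viability.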

[6] = molecular target: Estrogen receptor (Homo sapiens) (UniProt P03372); experiment: qHTS assay to identify small molecule agonists of the estrogen receptor alpha (ER-alpha) signaling pathway in the presence of an antagonist (AID 1259383; calls by dose curve; note: top concentration of the series differs between compounds; nearly all actives have a fitted effect of over 15% in size)
Estrogen receptor (Homo sapiens), sequence (P03372 whole entry, looked up): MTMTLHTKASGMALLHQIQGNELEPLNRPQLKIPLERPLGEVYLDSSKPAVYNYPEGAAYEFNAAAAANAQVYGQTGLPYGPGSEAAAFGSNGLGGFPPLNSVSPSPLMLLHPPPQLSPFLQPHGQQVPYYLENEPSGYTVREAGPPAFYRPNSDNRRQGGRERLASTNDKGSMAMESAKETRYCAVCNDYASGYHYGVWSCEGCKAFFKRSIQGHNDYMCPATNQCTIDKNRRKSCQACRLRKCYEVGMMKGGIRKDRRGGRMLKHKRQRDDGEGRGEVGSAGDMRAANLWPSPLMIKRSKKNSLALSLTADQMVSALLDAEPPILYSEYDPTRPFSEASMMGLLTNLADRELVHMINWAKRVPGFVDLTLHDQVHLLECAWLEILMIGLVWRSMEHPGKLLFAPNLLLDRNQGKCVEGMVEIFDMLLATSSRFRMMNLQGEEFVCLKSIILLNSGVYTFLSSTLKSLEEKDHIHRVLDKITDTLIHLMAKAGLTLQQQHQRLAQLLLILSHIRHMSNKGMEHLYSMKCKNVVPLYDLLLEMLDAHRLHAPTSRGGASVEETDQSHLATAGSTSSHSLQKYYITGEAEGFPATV
Summary of the method: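 Cells are hormone-deprived for 5 days (charcoal-stripped FBS, no phenol red), plated for 24hr, spiked with 10.0nM ICI-182,780, then dosed at 15 concentrations. After 22hr at 37C, ONE-Glo luminescence reports ERE-luciferase activity.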

[7] = molecular target: Thyrotropin receptor (Homo sapiens) (UniProt P16473); experiment: qHTS assay to identify small molecule antagonists of the thyroid stimulating hormone receptor (TSHR) signaling pathway (AID 1259385; calls by dose curve; note: nearly all actives have a fitted effect of over 20% in size)
Thyrotropin receptor (Homo sapiens), sequence (P16473 whole entry, looked up): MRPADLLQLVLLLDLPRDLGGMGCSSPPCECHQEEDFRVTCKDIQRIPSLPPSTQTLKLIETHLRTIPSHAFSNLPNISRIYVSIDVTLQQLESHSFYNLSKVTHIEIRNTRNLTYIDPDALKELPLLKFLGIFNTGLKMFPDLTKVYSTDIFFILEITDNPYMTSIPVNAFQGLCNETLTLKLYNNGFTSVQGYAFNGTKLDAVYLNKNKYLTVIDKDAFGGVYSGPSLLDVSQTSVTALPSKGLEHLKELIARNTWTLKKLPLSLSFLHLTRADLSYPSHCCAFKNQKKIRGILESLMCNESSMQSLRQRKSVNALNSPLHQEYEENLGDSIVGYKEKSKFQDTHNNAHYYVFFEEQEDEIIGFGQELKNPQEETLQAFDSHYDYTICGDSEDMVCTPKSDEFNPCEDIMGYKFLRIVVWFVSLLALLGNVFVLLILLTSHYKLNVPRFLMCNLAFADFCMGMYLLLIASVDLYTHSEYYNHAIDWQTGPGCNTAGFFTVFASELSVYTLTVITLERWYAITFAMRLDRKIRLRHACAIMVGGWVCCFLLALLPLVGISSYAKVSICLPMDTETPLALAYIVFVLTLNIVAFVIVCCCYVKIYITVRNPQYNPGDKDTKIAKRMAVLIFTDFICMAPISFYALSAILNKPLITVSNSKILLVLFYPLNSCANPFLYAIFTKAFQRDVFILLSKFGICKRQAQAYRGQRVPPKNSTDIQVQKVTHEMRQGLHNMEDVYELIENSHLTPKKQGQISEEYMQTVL
Summary of the method: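 TSHR-HEK293 cells were plated and held 18 h at 37C/5% CO2, then given compound plus Ro20-1724 and stimulated with TSH at 1.5 ng/mL final. After 30 min at room temperature, cAMP was detected with cAMP-d2/anti-cAMP-cryptate (1 h) by fluorescence.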

[8] = qHTS assay to identify small molecule agonists of the estrogen receptor alpha (ER-alpha) signaling pathway in the presence of an antagonist - cell viability counter screen (AID 1259386);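 note: cells exposed to compounds for 22 h at 37 °C before the viability read; nearly all actives have a fitted effect of over 30% in size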; note: potency is the fitted concentration of half-maximal effect; for activity change, negative = cytotoxicity: series mostly up to about 92 µM
Summary of the method: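 Cells are starved of estrogens for 5 days in charcoal-stripped serum, seeded for 24hr and co-treated with ICI-182,780 (10.0nM final) and test compounds. After 22hr at 37C, viability is read as CellTiter-Fluor fluorescence.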

[9] = molecular target: Progesterone receptor (Homo sapiens) (UniProt P06401); experiment: qHTS assay to identify small molecule agonists of the progesterone receptor (PR) signaling pathway (AID 1346784; calls by dose curve; note: nearly all actives have a fitted effect of over 30% in size)
Progesterone receptor (Homo sapiens), sequence (P06401 whole entry, looked up): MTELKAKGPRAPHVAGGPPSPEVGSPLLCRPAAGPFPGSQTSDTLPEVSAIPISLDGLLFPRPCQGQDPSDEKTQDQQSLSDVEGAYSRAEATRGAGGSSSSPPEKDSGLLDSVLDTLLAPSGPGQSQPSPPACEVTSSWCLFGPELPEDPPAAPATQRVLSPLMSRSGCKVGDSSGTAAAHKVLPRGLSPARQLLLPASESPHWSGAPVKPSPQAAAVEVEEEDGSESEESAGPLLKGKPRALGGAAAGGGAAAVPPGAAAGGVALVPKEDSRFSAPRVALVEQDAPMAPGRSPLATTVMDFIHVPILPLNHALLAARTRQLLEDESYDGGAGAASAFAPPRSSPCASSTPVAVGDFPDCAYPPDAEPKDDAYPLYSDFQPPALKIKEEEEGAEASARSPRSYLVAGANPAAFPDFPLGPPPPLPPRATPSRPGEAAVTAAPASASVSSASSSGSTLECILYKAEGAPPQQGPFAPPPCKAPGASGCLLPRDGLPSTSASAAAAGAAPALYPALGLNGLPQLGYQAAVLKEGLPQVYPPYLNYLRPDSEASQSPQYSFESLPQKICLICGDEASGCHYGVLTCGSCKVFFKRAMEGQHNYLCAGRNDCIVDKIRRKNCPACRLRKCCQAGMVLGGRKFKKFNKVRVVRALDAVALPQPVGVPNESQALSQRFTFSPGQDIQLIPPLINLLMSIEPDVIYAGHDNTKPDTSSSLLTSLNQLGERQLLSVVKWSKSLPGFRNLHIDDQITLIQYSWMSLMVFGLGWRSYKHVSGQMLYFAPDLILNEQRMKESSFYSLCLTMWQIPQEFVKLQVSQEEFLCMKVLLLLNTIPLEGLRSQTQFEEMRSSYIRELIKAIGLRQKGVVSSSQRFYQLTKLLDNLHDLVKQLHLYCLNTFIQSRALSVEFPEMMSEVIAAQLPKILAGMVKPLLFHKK
Summary of the method: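 Agonist mode, quantitative HTS format in a HEK 293T line expressing a UAS-controlled beta-lactamase reporter; 16 hr compound exposure at 37C in 2% charcoal-stripped FBS, then LiveBLAzer B/G FRET fluorescence.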

[10] = qHTS assay to identify small molecule agonists or antagonists of the thyroid stimulating hormone receptor (TSHR) signaling pathway - wild type cell line counter screen (AID 1259384; calls by dose curve)
Summary of the method: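 Wild-type HEK293 cells were plated 18 h at 37 C/5% CO2, pin-dosed with compound plus Ro20-1724 medium, held 30 min at room temperature, then given cAMP-d2 and anti-cAMP-cryptate; fluorescence was read after 1 h. Fifteen concentrations, triplicate.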
% is set by controls: 0 for no effect and ±100 for the full control effect.

CCCCCCCCCCOC(=O)c1ccccc1C(=O)OCCCCCCCC
inactive: Potency [1] | Potency [2] | Potency [3] | outcome [4] | Potency [5] | Potency [6] | Potency [7] | Potency [8] | Potency [9]

CN(C)Cc1ccccc1O
inactive: Potency [1] | Potency [2] | Potency [3] | outcome [4] | Potency [5] | Potency [6] | Potency [9]

COc1cc(C)ccc1O
inactive: Potency [1] | Potency [2] | Potency [3] | Potency [5] | Potency [6] | outcome [10] | Potency [7] | Potency [8] | Potency [9]

Cc1ccc(N/N=c2\c(=O)cc/c(=N\Nc3ccc(S(=O)(=O)O)cc3)c2=O)c(C)c1
active: Potency [2] 27.3 µM | Potency [8] 34.4 µM
inactive: Potency [1] | Potency [3] | Potency [5] | Potency [6] | outcome [10] | Potency [7] | Potency [9]

O=C(O)c1cc(=O)c2ccccc2o1
inactive: Potency [1] | Potency [2] | Potency [3] | Potency [5] | Potency [6] | outcome [10] | Potency [8] | Potency [9]

CCO[Si](OCC)(OCC)OCC
inactive: Potency [1] | Potency [2] | Potency [3] | Potency [5] | Potency [6] | Potency [7] | Potency [8]

CC(=O)OCC=C(C)C
inactive: Potency [1] | Potency [2] | Potency [3] | outcome [4] | Potency [5] | Potency [6] | outcome [10] | Potency [7] | Potency [8] | Potency [9]

C=Cc1cccc(C)c1
inactive: Potency [1] | Potency [2] | Potency [3] | Potency [5] | Potency [6] | outcome [10] | Potency [7] | Potency [8] | Potency [9]

CCOC(=O)NNc1ccc(N(CC)CC(C)O)nn1 (centres undefined)
inactive: Potency [1] | Potency [2] | Potency [3] | Potency [5] | Potency [6] | outcome [10] | Potency [7] | Potency [8] | Potency [9]

CC1(C)CC(O)CC(C)(C)N1
inactive: Potency [1] | Potency [2] | Potency [3] | Potency [5] | Potency [6] | outcome [10] | Potency [7] | Potency [8] | Potency [9]

CN(C)[C@@H](CCOc1cccc2ccccc12)c1ccccc1
active: Potency [1] 29.8 µM | Potency [2] 29.8 µM | Potency [3] 23.7 µM | Potency [5] 15 µM
inactive: outcome [4] | Potency [6] | outcome [10] | Potency [8] | Potency [9]

CCCCCCCCCCCC(=O)OCC(C)OC(=O)CCCCC(=O)O (centres undefined)
inactive: Potency [1] | Potency [2] | Potency [3] | Potency [5] | Potency [6] | outcome [10] | Potency [7] | Potency [8] | Potency [9]

O=[N+]([O-])c1cccc(C(F)(F)F)c1
inactive: Potency [1] | Potency [2] | Potency [3] | Potency [5] | Potency [6] | outcome [10] | Potency [7] | Potency [8] | Potency [9]

CCCCCCCC/C=C\CCCCCCCCN
inactive: Potency [1] | Potency [2] | Potency [3] | Potency [5] | Potency [6] | Potency [7] | Potency [8] | Potency [9]

FC(F)(F)c1cccc(Cl)c1
inactive: Potency [1] | Potency [2] | Potency [3] | outcome [4] | Potency [5] | Potency [6] | Potency [7] | Potency [8]

O=C(Nc1ccc2c(O)c(N=Nc3ccc(N=Nc4ccc(S(=O)(=O)O)cc4)cc3)c(S(=O)(=O)O)cc2c1)c1ccccc1
inactive: Potency [1] | Potency [3] | Potency [5] | Potency [6] | outcome [10] | Potency [7] | Potency [9]
active: Potency [2] 21.7 µM | Potency [8] 13.7 µM

CN(C)CCN1CCN(c2cccc(Cl)c2)C1=O
inactive: Potency [1] | Potency [2] | Potency [3] | outcome [4] | Potency [5] | Potency [6] | outcome [10] | Potency [8] | Potency [9]

OC[C@@H](O)[C@@H](O)CO
inactive: Potency [1] | Potency [2] | Potency [3] | Potency [5] | Potency [6] | outcome [10] | Potency [7] | Potency [8] | Potency [9]

CC(C)Cn1cnc2c(N)nc3ccccc3c21
inactive: activity, negative = inhibition [1] 5.3% [at 19 µM] | activity change, negative = cytotoxicity [2] -7.59% [at 19 µM] | activity change, negative = cytotoxicity [3] 0.961% [at 19 µM] | activation [4] -5.94% [at 19 µM] | activity change, negative = cytotoxicity [5] -2.67% [at 19 µM] | activation [6] -0.124% [at 19 µM] | cAMP activity change [10] -0.409% [at 18.9 µM] | activity change, negative = inhibition [7] 2.37% [at 19 µM] | activity change, negative = cytotoxicity [8] -6.27% [at 19 µM] | activation [9] 1.05% [at 19 µM]

COC(=O)c1ccccc1OC
inactive: Potency [1] | Potency [2] | Potency [3] | Potency [5] | Potency [6] | outcome [10] | Potency [7] | Potency [8] | Potency [9]

CNc1ccc([N+](=O)[O-])cc1
inactive: Potency [1] | Potency [3] | outcome [4] | Potency [5] | Potency [6] | Potency [7] | Potency [9]
active: Potency [2] 48.7 µM | Potency [8] 34.4 µM
